# Assay outcomes from PubChem.
# Rows were chosen to be rich in hits. Some 10% of all compounds tested hit in one or more screens of this group.
# BAZ2B block: blocks human BAZ2B. Q9UIF8. AlphaScreen BAZ2B-H3K14Ac peptide displacement. Potency, µM (series often up to 114 µM), without a hit: at the top dose activity change, negative = inhibition, most hits filed as inhibitors. 360,000 compounds, 4.4% hits. AID 504333; further: potency means the concentration at half of the fitted maximal effect; on the % scale 0 is the no-effect control and ±100 the full control effect; nearly all actives have a fitted effect of over 60% in size
#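 Multi-concentration screen (max 110 uM) measuring displacement of acetylated histone H3 peptide from BAZ2B by AlphaScreen, using 50 nM protein, 50 nM peptide and 10 ug/mL streptavidin donor plus Ni-chelate acceptor beads.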
# JMJD2A Tudor: blocks the human JMJD2A Tudor domain | O75164 | AlphaScreen JMJD2A-Tudor / H3K4me3 peptide binding | Potency, µM (series often up to 114 µM), inactives show at the top dose activity change, negative = inhibition, actives largely listed as inhibitors | 390,000 compounds, 4.4% hits | AID 504339; further: potency means the concentration at half of the fitted maximal effect; on the % scale 0 is the no-effect control and ±100 the full control effect; nearly all actives have a fitted effect of over 50% in size
# Six1-Eya2 inh: Six1/Eya2 interaction inhibition; Q15475+O00167; AlphaScreen GST-Six1/His-Eya2 binding, biochemical; stronger effect = lower value; activity change, % (no concentration beside the values); 360,000 compounds, 0.56% hits; in the data active means activity change below about -65%; inconclusive means mostly about -30% to -63%; further: on the % scale 0 is the no-effect control and ±100 the full control effect
#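 Compounds are tested against tagged Six1 and Eya2 proteins bridged by glutathione donor and nickel acceptor beads; after a one-hour incubation at 37 °C without light, AlphaScreen emission is recorded.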
# G9a inh: G9a (human) methyltransferase inhibition. 350,000 compounds, 8.8% hits. Q96KQ7. G9a H3K9 monomethylation, AlphaScreen, 2 h. Potency, µM (series often up to 102 µM), for the others: top-dose activity, negative = inhibition, hits mostly inhibitors; further: potency means the concentration at half of the fitted maximal effect; on the % scale 0 is the no-effect control and ±100 the full control effect; nearly all actives have a fitted effect of over 75% in size
# Target sequence (Q96KQ7 913-1193 limits assumed): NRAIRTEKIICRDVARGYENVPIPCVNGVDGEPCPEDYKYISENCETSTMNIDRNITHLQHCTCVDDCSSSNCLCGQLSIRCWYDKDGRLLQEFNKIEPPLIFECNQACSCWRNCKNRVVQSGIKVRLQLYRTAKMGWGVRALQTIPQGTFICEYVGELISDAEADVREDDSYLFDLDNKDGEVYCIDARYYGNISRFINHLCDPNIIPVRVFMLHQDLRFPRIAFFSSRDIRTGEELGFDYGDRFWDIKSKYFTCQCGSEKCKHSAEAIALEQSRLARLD
#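 Step 1: enzyme (final 20 nM) with compound, 15 min RT. Step 2: substrate peptide 500 nM and SAM 20 uM, 2 h RT. Step 3: anti-H3K9me1 antibody and AlphaScreen beads, 10 min, then plate read.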
# HP1b binding inh: blocks HP1-beta chromodomain binding to methylated histone tails; AlphaScreen HP1-beta / biotin-H3K9me3 peptide binding; Potency, µM (highest dose often 114 µM), for inactives: at the highest dose activity change, negative = inhibition, actives largely listed as inhibitors; 390,000 compounds, 0.56% hits; further: potency means the concentration at half of the fitted maximal effect; nearly all actives have a fitted effect of over 70% in size
# Target sequence (P83916 whole entry, looked up): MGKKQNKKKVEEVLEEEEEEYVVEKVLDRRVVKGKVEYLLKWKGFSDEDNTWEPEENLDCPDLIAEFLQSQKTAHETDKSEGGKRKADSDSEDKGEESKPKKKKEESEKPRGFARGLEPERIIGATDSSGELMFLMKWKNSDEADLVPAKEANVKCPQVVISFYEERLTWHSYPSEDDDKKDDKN
#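 AlphaScreen: HP1-beta (50 nM) preformed 30 min with biotin-H3(1-18)K9me3 peptide (50 nM) in PBS pH 7.4, 0.01% Tween-20. Compound added for 30 min at RT, then streptavidin donor/nickel chelate acceptor beads (10 ug/mL) for 30 min.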
# CtBP-E1A inh: inhibitors of CtBP/E1A interaction; AID 651724; 340,000 compounds, 0.49% hits; activity change, % (no concentration beside the values); AlphaScreen GST-E1A/His-CtBP binding, 1536-well; stronger effect = lower value; in the data active means activity change below about -65%; inconclusive means mostly about -30% to -63%; further: on the % scale 0 is the no-effect control and ±100 the full control effect
#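 Protein mix (5X: 125 nM each GST-E1A, His-CtBP) was incubated with pinned compound 2 h at 37 deg C in dark, in 50 mM Tris pH 8.0 buffer with 300 mM NaCl. Glutathione donor and nickel acceptor beads followed; AlphaScreen signal read after 1 h.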
# * = called active by the depositor; u = inconclusive; x = no result shown; [ ] = remark or other dose. Unless noted, the call rests on the fitted dose curve; in most records, active means well fitted inhibition curve with a large enough effect; inconclusive means small, poorly fitted or top-dose-only effect; inactive means no such curve, though single readings can be large or run the other way.
SMILES,BAZ2B block,JMJD2A Tudor,Six1-Eya2 inh,G9a inh,HP1b binding inh,CtBP-E1A inh
COc1ccc(-c2onc(C)c2C)cc1S(=O)(=O)Nc1ccc(OC(F)(F)F)cc1,-4%,-18%,x,-3%[59 µM],40%,x
Cc1ccc(N2C(=O)Cc3ccccc3C2=O)cc1,-22%,-28%,9,-14%,-7%,-2
CCc1nnc(NS(=O)(=O)c2ccc(N/C=C/C(=O)c3ccc(C)cc3)cc2)s1,50µM*,u,-18,40µM*,34%,-12
N#CCc1nn2c3c(cnc2c1C#N)C(=O)CCC3,-27%,-22%,-4,45µM*,-13%,0
CC(Sc1nnc(N)s1)c1ccccc1Cl (centres undefined),-1%,-4%,0,40µM*,90%,4
COc1cc(OC)c(NC(=O)N2CCOc3ccc(C)cc32)cc1Cl,-1%,-19%,x,1%[59 µM],-2%,x
Cc1ccc(NNC(=O)CCc2ccccc2)c(C)c1,-5%,2%,9,32µM*,29%,-4
COc1ccc(C2C(C#N)=C(C)NC3=C2C(=O)c2ccccc23)cc1 (centres undefined),u,u,-9,u,-6%,-8
COc1ccc(-c2nc3sc(CCNC(=O)C(=O)Nc4cc(C)cc(C)c4)c(C)n3n2)cc1,3%,-15%,x,0%[59 µM],21%,x
CN(CC(=O)Nc1ccc(F)c(F)c1F)C(=O)c1cc(-c2ccncc2)nc2ccccc12,-7%,-28%,-2,56µM*,-4%,0
CCOC(=O)c1cccc(Nc2nc(C(=O)OCC)nc3ccccc23)c1,3%,-15%,x,8%[59 µM],36%,x
Cc1ccccc1NC(=O)c1nc[nH]c1C(=O)NCc1ccccc1,8%,8%,-11,-8%[12.7 µM],53%,-7
Cn1c(=O)c2c(nc(CN3CCc4ccccc4C3)n2CCCO)n(C)c1=O,-14%,1%,-5,11µM*,39%,4
COc1ccc(-n2c(C)cc(/C=C3\C(=O)NN(c4ccccc4)C3=O)c2C)cc1,-27%,-21%,6,-18%,-3%,-7
CCC(=O)Nc1ccc(C2=Nn3c(nnc3C(C)C)SC2)cc1,2%,-1%,6,14µM*,-12%,5
Cc1cccc(CCNC(=O)c2cc3c(=O)n(C)c4ccccc4c3n2C)c1,-9%,0%,x,7%[59 µM],27%,x
CN1CCc2c(sc3c2C(=O)NC(c2ccc(-c4cccc(Cl)c4)o2)N3)C1 (centres undefined),40µM*,50µM*,u,x,u,-2
O=C1NN(c2ccccc2)C(=O)/C1=C\c1ccc(-c2cc([N+](=O)[O-])ccc2O)o1,32µM*,50µM*,-5,x,45µM*,2
COc1cccc(/C=C/C(=C2/C(=O)N(c3ccccc3)N=C2C)c2ccccc2)c1OC,4.5µM*,u,0,1.4µM*,-35%,4
COc1ccc(NC(=O)c2cc(=O)c3ccc(C)c(C)c3o2)cc1Cl,-2%,-6%,x,-1%[59 µM],33%,x
CC1CC(=O)NN=C1c1cccs1 (centres undefined),2%,-7%,0,u,25%,-4
CCC(=O)Nc1nc2ccccc2n1CCN1CCOCC1,x,3.2µM*,7,u,-10%,3
CCCCCCCN1CCC(=O)N(CCO)CC1,-2%,-6%,8,9%,30%,8
COc1cccc(NC(=S)NCCc2ccccn2)c1,56µM*,-14%,-1,28µM*,21%,x
O=C(COC(=O)/C=C/c1cc(Br)ccc1F)Nc1ccc2[nH]c(=O)[nH]c2c1,0%,-6%,-11,u,20%,-11
SMILES,BAZ2B block,JMJD2A Tudor,Six1-Eya2 inh,G9a inh,HP1b binding inh,CtBP-E1A inh
CCOC(=O)C(C)Oc1ccc2c(-c3cccc([N+](=O)[O-])c3)cc(=O)oc2c1 (centres undefined),-13%,-25%,-11,35µM*,6%,3
CCc1ccc(NC(=O)Cn2c(=O)n(Cc3ccco3)c(=O)c3oc4ccccc4c32)cc1,-1%,-8%,x,-4%[59 µM],33%,x
CSc1ccccc1NC(=O)CCc1ccccc1,1%,18%,5,-2%,37%,18
COc1ccc(NC(=O)c2cn(-c3ccccc3)nc2-c2ccncc2)cc1,-27%,-20%,-6,-31%,22%,-5
Cc1ccn2c(Nc3ccc4c(c3)OCO4)c(-c3ccco3)nc2c1,-37%,u,x,4.5µM*,u,x
CCCn1nnc(NC(=S)NC(=O)CC)n1,-33%,2.8µM*,2,8.9µM*,u,2
Nc1nc2c(c(=O)[nH]1)CN(Cc1ccccc1)CC2,6%,4%,3,2%[12.7 µM],67%,6
O=C(NCCCc1nc2ccccc2n1CCCCOc1ccccc1)C1CCCCC1,x,-19%[57.1 µM],x,x,16%[57 µM],x
Cc1cccc(CN2CCSCC2)c1,u,20µM*,0,u,u,0
CN(Cc1ccc(F)cc1)S(=O)(=O)c1nnc(NC(=O)c2ccccc2Cl)s1,-4%,6%,x,u,49%,x
COc1ccc(Nc2nc(N)nc(CN3CCc4ccccc4C3)n2)cc1,50µM*,u,-19,u,16%,-9
CC(C)c1ccc(S(=O)(=O)c2nnn3c2nc(NC2CCCC2)c2sccc23)cc1,-10%,-23%,x,-2%[59 µM],-4%,x
COc1ccc(C(=O)CCN2CCc3cc(OC)c(OC)cc3C2)cc1,-24%,-16%,-4,13µM*,25%,-7
CCOC(=O)Cn1c(=O)n(C2CCCCC2)c2nc(-c3ccc(OCC)cc3)nc(C(N)=O)c21,-4%,-25%,x,6%[59 µM],25%[57 µM],x
CCc1ccc(C2NC(=S)NC3=C2C(=O)N(c2ccccc2OC)C(c2ccc(CC)cc2)N3)cc1 (centres undefined),u,-23%,-4,-43%[59 µM],18%,-14
CCCS(=O)(=O)c1c(S(=O)(=O)CCC)c2c(N)cccn2c1C(=O)c1ccc(F)cc1,u,u,-10,u,23%,-5
Cc1ccc(NC(=O)c2nc(S(=O)(=O)Cc3ccccc3C)ncc2Cl)cc1C,-34%,13µM*,-10,45µM*,-24%[57 µM],0
CC(C)n1cc(/C=N/Nc2ccc(C(=O)O)cc2)c2ccccc21,-35%,-31%,-8,45µM*,1%,-3
c1ccc(CSc2nnc(-c3ccccc3)c(-c3ccccc3)n2)cc1,x,2%,1,x,50%,-2
O=[N+]([O-])c1ccc(NC(=S)N2CCN(S(=O)(=O)c3ccccc3)CC2)cc1,-30%,u,4,50µM*,-2%,-1
Cc1nc(Nc2ccccc2)sc1C(=O)Nc1ccccc1,-39%,-23%,0,x,-7%,0
CCOC(=O)c1ccc(N2NC(=O)/C(=C/c3ccc(OC(=O)c4ccco4)c(OC)c3)C2=O)cc1,u,x,x,32µM*,x,x
CCc1cccc(C)c1Nc1c(-c2ccsc2)nc2ncccn12,u,-35%,x,-43%[59 µM],0%,x
